Compound activity as filed in PubChem BioAssay.
Rows were chosen to be rich in hits. Some 1.7% of all compounds tested hit in one or more screens of this group.
DUSP3 inh – blocks human VHR1 dual specificity phosphatase; P51452; recombinant VHR phosphatase, pNPP absorbance; inhibition, % at 13.3 µM; hit rate 0.52% among 290,000; AID 1654; in the data active = inhibition above about 50%
Target sequence (P51452 whole entry, looked up): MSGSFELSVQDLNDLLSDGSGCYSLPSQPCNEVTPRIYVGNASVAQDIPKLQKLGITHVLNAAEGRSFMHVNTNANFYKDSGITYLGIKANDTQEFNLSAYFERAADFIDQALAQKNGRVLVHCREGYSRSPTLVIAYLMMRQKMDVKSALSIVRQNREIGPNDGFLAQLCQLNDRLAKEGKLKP
3CLpro inhibitor – SARS-CoV 3CLpro protease inhibition; inhibition, % at 6 µM; P0C6X7; hit rate 0.14% among 290,000; AID 1706; recombinant SARS-CoV 3CLpro, quenched FRET peptide cleavage; in the data active = inhibition above about 12%
SSB-PriA inh – inhibitors of Klebsiella pneumoniae PriA binding to SSB C-terminal tail; AlphaScreen SSBct-PriA binding, biotinylated peptide; inhibition, % at 33 µM; hit rate 0.6% among 430,000; AID 1272365; in the data active = inhibition mostly above about 37%, no sharp cut-off; inactive = mostly below about 20%
RecA splice inh – blocks M. tuberculosis RecA intein splicing; cell-free RecA intein splicing, fluorescence; inhibition, % (concentration not given with the values); hit rate 0.75% among 290,000; AID 2221; in the data active = inhibition above about 30%
CCHFV vOTU inh – CCHFV vOTU protease inhibition; inhibition, % at 11.5 µM; AID 651958; Pep-AMC fluorescence; hit rate 0.55% among 370,000; in the data active = inhibition above about 30%
GFP chromo cs – counter-screen GFP chromophore formation inhibition. shares compounds with RecA splice inh. cell-free GFP chromophore formation, fluorescence. EC50, µM. hit rate 83% among 2,100. AID 434968; call rule not given here
Hits are given with their value.

How did O=C(O)c1ccccc1Nc1cc(Cl)c2nonc2c1[N+](=O)[O-] do in these assays?
DUSP3 inh: inactive; 3CLpro inhibitor: inactive; SSB-PriA inh: inactive; RecA splice inh: 90; CCHFV vOTU inh: inactive; GFP chromo cs: 2.6

How did O=C(NC1CCCC1)C(c1ccc(Cl)cc1)N(Cc1ccc(F)cc1)C(=O)CCl (stereo not drawn) do in these assays?
DUSP3 inh: inactive; 3CLpro inhibitor: inactive; SSB-PriA inh: inactive; RecA splice inh: 67; GFP chromo cs: 2.7

Results for O=c1c(Cl)nc2cc(Cl)ccc2n1CCNc1ncc(C(F)(F)F)cc1Cl ?
DUSP3 inh: inactive; 3CLpro inhibitor: inactive; SSB-PriA inh: inactive; RecA splice inh: 67; GFP chromo cs: 0.31

How did c1ccc(Nc2nc3ccccc3[nH]2)nc1 do in these assays?
DUSP3 inh: inactive; 3CLpro inhibitor: inactive; SSB-PriA inh: inactive; RecA splice inh: inactive; CCHFV vOTU inh: inactive

Results for COc1ccc(Nc2nc(C(=O)Nc3ccc(C)c(F)c3)cs2)c(OC)c1 ?
SSB-PriA inh: inactive

What do the screens show for `COc1cc(OC)c(NC(=O)CSc2cc(-c3ccccn3)nc(C)n2)cc1Cl`?
SSB-PriA inh: inactive

How did CC(C)CCn1c(Sc2nc3ccccc3o2)nc2c1c(=O)[nH]c(=O)n2C do in these assays?
DUSP3 inh: inactive; 3CLpro inhibitor: inactive; SSB-PriA inh: inactive; RecA splice inh: 31; CCHFV vOTU inh: inactive; GFP chromo cs: 5

What do the screens show for `COc1ccc(-c2csc3nc(C(C)(C)C)oc(=O)c23)cc1OC`?
DUSP3 inh: inactive; 3CLpro inhibitor: inactive; SSB-PriA inh: inactive; RecA splice inh: inactive; CCHFV vOTU inh: inactive

How did CC1(S(=O)(=O)O)CC(=O)c2ccccc2C1=O (stereo not drawn) do in these assays?
DUSP3 inh: inactive; 3CLpro inhibitor: inactive; SSB-PriA inh: 83; RecA splice inh: 93; CCHFV vOTU inh: inactive; GFP chromo cs: 4.3

How did COc1ccc(C(=O)N/N=C\c2coc3ccc(Cl)cc3c2=O)cc1 do in these assays?
DUSP3 inh: inactive; 3CLpro inhibitor: inactive; RecA splice inh: 37; CCHFV vOTU inh: inactive; GFP chromo cs: 38

What do the screens show for `Cc1[nH]n(C)c(=O)c1C(=O)c1c(-c2ccccc2Cl)noc1C`?
DUSP3 inh: inactive; 3CLpro inhibitor: inactive; SSB-PriA inh: inactive; RecA splice inh: 74; CCHFV vOTU inh: inactive; GFP chromo cs: 17

What do the screens show for `COc1cc(-n2nc(C)c3c2OC(N)=C(C#N)C3c2ccccc2)c(Cl)c(Br)c1O` (stereo not drawn)?
DUSP3 inh: inactive; 3CLpro inhibitor: inactive; SSB-PriA inh: inactive; RecA splice inh: 72; CCHFV vOTU inh: inactive; GFP chromo cs: 20

Results for O=c1[nH]c(Nc2ccc(F)cc2)cc2ccccc12 ?
DUSP3 inh: inactive; 3CLpro inhibitor: inactive; SSB-PriA inh: inactive; RecA splice inh: 65; CCHFV vOTU inh: 105; GFP chromo cs: 1.6

Results for CCOC(=O)c1c(NC(=O)/C=C/C(=O)O)sc(C)c1-c1ccc(F)cc1 ?
DUSP3 inh: inactive; 3CLpro inhibitor: inactive; SSB-PriA inh: inactive; RecA splice inh: 60; CCHFV vOTU inh: inactive; GFP chromo cs: 34

What do the screens show for `O=c1c(Cl)c(Cl)cnn1Cc1ccccc1Cl`?
DUSP3 inh: inactive; 3CLpro inhibitor: inactive; SSB-PriA inh: inactive; RecA splice inh: 38; CCHFV vOTU inh: inactive; GFP chromo cs: 20

How did Cc1ccc(C=NNc2nncn2N)cc1 do in these assays?
SSB-PriA inh: inactive

What do the screens show for `CCOC(=O)c1c(N=Cc2c(O)n(-c3ccc(F)cc3)c(=S)[nH]c2=O)sc2c1CCCC2`?
SSB-PriA inh: inactive

How did NC(=NS(=O)(=O)c1cc(C(F)(F)F)cc(C(F)(F)F)c1)c1ccncc1 do in these assays?
SSB-PriA inh: inactive

What do the screens show for `COc1ccc(Nc2ccc(S(=O)(=O)N3CCCCC3)cc2[N+](=O)[O-])cc1`?
DUSP3 inh: inactive; 3CLpro inhibitor: inactive; SSB-PriA inh: inactive; RecA splice inh: inactive; CCHFV vOTU inh: inactive

What do the screens show for `CC(C)(C)OC(=O)[C@H](Cc1ccccc1)NC(=O)c1nc[nH]c1C(=O)N[C@@H](CCCCN)C(=O)OC(C)(C)C`?
SSB-PriA inh: inactive; CCHFV vOTU inh: inactive

How did COc1ccc(NC(=O)C2CCN(C(=O)[C@@H]3Cc4ccccc4CN3C(=O)OC(C)(C)C)CC2)cc1 do in these assays?
DUSP3 inh: inactive; 3CLpro inhibitor: inactive; SSB-PriA inh: inactive; RecA splice inh: inactive; CCHFV vOTU inh: inactive

How did CCOc1ccc(S(=O)(=O)NCCN2CCN(c3ccc(OC)cc3)CC2)cc1C do in these assays?
SSB-PriA inh: inactive

Results for NC(=O)c1c(-c2cccs2)csc1N ?
DUSP3 inh: inactive; 3CLpro inhibitor: inactive; SSB-PriA inh: inactive; RecA splice inh: 67; GFP chromo cs: 13

How did O=C(CN1C(=O)S/C(=C\C=C\c2ccccc2)C1=O)Nc1ccccc1C(=O)O do in these assays?
DUSP3 inh: inactive; 3CLpro inhibitor: inactive; SSB-PriA inh: inactive; RecA splice inh: 60; CCHFV vOTU inh: inactive; GFP chromo cs: 10

What do the screens show for `Cc1nn(-c2ccccc2)c2c1C(c1ccncc1)C(C#N)=C(N)O2` (stereo not drawn)?
DUSP3 inh: inactive; 3CLpro inhibitor: inactive; SSB-PriA inh: inactive; RecA splice inh: 38; CCHFV vOTU inh: inactive; GFP chromo cs: 17

How did O=C(CCCn1nc(-c2ccco2)ccc1=O)NCCc1ccccc1 do in these assays?
SSB-PriA inh: inactive

Results for CN1CCc2cc3c(c4c2C1Cc1ccccc1-4)OCO3 (stereo not drawn) ?
DUSP3 inh: inactive; 3CLpro inhibitor: inactive; SSB-PriA inh: inactive; RecA splice inh: 55; CCHFV vOTU inh: inactive; GFP chromo cs: 0.87

Results for Cc1ccccc1Nc1cc2ccccc2c(=O)[nH]1 ?
DUSP3 inh: inactive; 3CLpro inhibitor: inactive; SSB-PriA inh: inactive; RecA splice inh: 71; GFP chromo cs: inconclusive

What do the screens show for `Cc1[nH][nH]c(=O)c1C(c1cc([N+](=O)[O-])ccc1O)c1c(C)[nH][nH]c1=O`?
DUSP3 inh: inactive; 3CLpro inhibitor: inactive; SSB-PriA inh: inactive; RecA splice inh: 96; CCHFV vOTU inh: inactive; GFP chromo cs: 0.53

What do the screens show for `O=C(Nc1ccc2scnc2c1)c1nc2ccccc2s1`?
SSB-PriA inh: inactive

What do the screens show for `CC1(C)CC(=O)C(=C(O)c2ccccc2)C(=NCCc2ccccc2)C1`?
SSB-PriA inh: inactive

Results for Cc1cc(C)n(CCN(C(=O)c2cccs2)c2nc3ccccc3s2)n1 ?
SSB-PriA inh: inactive

How did Cc1ccc(-n2nc(C)c3c2OC(N)=C(C#N)C3c2cccs2)cc1 (stereo not drawn) do in these assays?
DUSP3 inh: inactive; 3CLpro inhibitor: inactive; SSB-PriA inh: inactive; RecA splice inh: 65; CCHFV vOTU inh: inactive; GFP chromo cs: 5

Results for Cc1cccc(N(Cc2cc(=O)[nH]c3ccccc23)C(=O)CCl)c1 ?
DUSP3 inh: inactive; 3CLpro inhibitor: inactive; SSB-PriA inh: inactive; RecA splice inh: 41; CCHFV vOTU inh: inactive; GFP chromo cs: 8

How did Cc1ccc(NC(=O)N2CCN(c3ccc4nnc(C5CC5)n4n3)CC2)cc1F do in these assays?
SSB-PriA inh: inactive
